Out of some 4,100 compounds screened, about 1,600 (39%) were called active. Inconclusive results (about 25%) are left out. The call rests on the fitted dose curve; in most records, active means well fitted inhibition curve with a large enough effect; inconclusive means small, poorly fitted or top-dose-only effect; inactive means no such curve, though single readings can be large or run the other way. Some of the results follow.
Test: qHTS Validation assay for Inhibitors of Plasmodium falciparum Dd2 growth in vitro; further: nearly all actives have a fitted effect of over 70% in size
Details: P. falciparum Dd2 in RBCs, SYBR Green growth, 72 h; series mostly up to 28.7 µM; activity change, negative = inhibition: at the top concentration
Outline: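 P. falciparum Dd2-infected red blood cells (2.5% hematocrit, 0.3% parasitemia) grown 72 h at 37 °C under 5% O2 with compounds in a titration, 29 uM to 0.5 nM final. Growth read as SYBR Green-1 fluorescence after ~16 h lysis; artesunate 300 nM as positive control.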
On the % scale 0 is the no-effect control and ±100 the full control effect; potency means the concentration at half of the fitted maximal effect.

Structure (SMILES)	Potency	activity change, negative = inhibition
COc1ccc(CNC(=O)CCCn2c(=O)c3cccn3c3ccc(F)cc32)cc1OC	–	-21.9% (inactive)
Cc1ccccc1Oc1nc(-c2ccccn2)nc2ccccc12	6.68 µM (active)	–
Cc1cccc(C(=O)NCc2nnc3c(-c4nc(C(C)C)no4)cccn23)c1	–	-3.28% (inactive)
CCCCc1c(C)c(C#N)c2nc3ccccc3n2c1Nc1c(C)n(C)n(-c2ccccc2)c1=O	2.66 µM (active)	–
Cc1ccccc1NC(=O)c1c(NC(=O)c2ccco2)sc2c1CCC(C(C)(C)C)C2 (centres undefined)	13.3 µM (active)	–
O=C(O)Cn1c(-c2ccccn2)nc2ccccc21	–	41% (inactive)
CN1CCC2(C1)CN(Cc1ccccc1)c1ccc(C(=O)Nc3ccc(F)cc3)cc12 (centres undefined)	19.3 µM (active)	–
COc1nc(N(C)S(=O)(=O)c2ccc(C)cc2)nc(C)c1Br	–	21.9% (inactive)
CNC(=O)c1ccsc1NC(=O)CCS(=O)(=O)c1ccccc1	–	23.9% (inactive)
COCCCNC(=O)c1ccc2c(c1)CC(=O)N2Cc1ccccc1	–	1.11% (inactive)
CCn1c(SCC(=O)NNC(=O)Cc2ccccc2)nnc1-c1ccncc1	–	11.2% (inactive)
CCOC(=O)c1c(CN(CC)CC)n(C)c2cc(Br)c(O)cc12	9.44 µM (active)	–
COc1ccc(NC(=O)c2sc3nc4c(c(-c5ccc(OC)cc5)c3c2N)C(=O)CC(C)(C)C4)cc1	1.88 µM (active)	–
CC(C)CN(Cc1cc(=O)oc2cc3c(cc12)CCCC3)CC(C)C	15 µM (active)	–
Cc1cc(NC2CCCCC2)nc(NCc2ccccc2)n1	16.8 µM (active)	–
COc1ccc(NC(=O)N2CCCC(Cn3cnc4cccnc43)C2)cc1Cl (centres undefined)	–	25.8% (inactive)
O=C(C1CCC1)N1CCC2(CC1)CC(N(Cc1ccccc1)C1CC1)CCO2 (centres undefined)	–	-0.913% (inactive)
O=c1c2c([nH]c3ccccc13)CCCC2	6.68 µM (active)	–
O=C1CC(c2ccccc2)N(C(=O)CNC(=O)c2[nH]nc3c2CCc2ccccc2-3)CCCCCCN1 (centres undefined)	2.99 µM (active)	–
C#CCN(C)C(=O)C[C@@H]1c2nc(NC(=O)c3ccc(OC)cc3)sc2C[C@@H]2[C@](C)(CO)[C@H](O)CC[C@]21C	2.66 µM (active)	–
Clc1ccc(NNc2ccnc3cc(Cl)ccc23)cc1	1.5 µM (active)	–
Cc1ccc(CN2CCCN(Cc3ccncc3)C(c3ccccc3)CC(=O)NCC2)o1 (centres undefined)	7.5 µM (active)	–
CC(Oc1ccccc1)C(=O)Nc1nc(-c2ccccn2)cs1 (centres undefined)	8.41 µM (active)	–

Structure (SMILES)	Potency	activity change, negative = inhibition
COc1ccc(C(=O)Nc2nc3c(s2)C[C@@H]2[C@](C)(CO)[C@H](O)CC[C@@]2(C)[C@@H]3CC(=O)NCc2ccco2)cc1	2.66 µM (active)	–
Cc1nc2cc(N3CCCC(C(=O)NCCN4CCCCCC4)C3)cnc2nc1C (centres undefined)	–	-6.29% (inactive)
COc1cccc(CNC(=O)CN2C(=O)NC3(CCC(C(C)(C)C)CC3)C2=O)c1 (centres undefined)	–	-13.8% (inactive)
Cc1ccc(NC(=O)c2ccc(NCCCN3CCC(C)CC3)c([N+](=O)[O-])c2)cc1F	6.68 µM (active)	–
Cc1cn2nc(C(=O)N3CCC(NC(=O)c4ccc(F)cc4)CC3)cc2c(=O)[nH]1	–	9.32% (inactive)
CCCS(=O)(=O)NCCc1ncc(C)n1C(C)C	–	-51.1% (inactive)
COc1cccc(CNC(=O)[C@@H]2C[C@@H](O)CN2C2CCN(C(=O)c3ccc(OC)c(F)c3)CC2)c1	–	0.134% (inactive)
Nc1nonc1-n1nnc(C(=O)N/N=C/c2ccc(Cl)cc2)c1-c1ccc2c(c1)OCO2	0.376 µM (active)	–
CCn1c(CO)nnc1C1CC(NC(=O)c2cnc3sccn3c2=O)C1 (centres undefined)	–	-13.6% (inactive)
COc1cc2nc(NCc3ccc(C)cc3)n3nc(-c4ccccc4)nc3c2cc1OC	0.266 µM (active)	–
O=C(Nc1cccc2ccccc12)O[C@@H]1CO[C@H]2[C@@H]1OC[C@@H]2n1nnnc1-c1ccc(-c2ccccc2)cc1	–	36.3% (inactive)
CCOc1c(OC)cccc1-c1nc2ccc(-c3ccc(OC)c(OC)c3OC)cc2o1	–	-21.4% (inactive)
O=C(CCn1c(=O)c2cccn2c2cccnc21)NCc1ccc(F)cc1	–	3.25% (inactive)
O=C(CC1CCCN(c2cnn(CC3CC3)c(=O)c2)C1)NCc1ccccc1 (centres undefined)	–	8.87% (inactive)
Cc1ccc(NC(=O)c2c(C)oc3ccc(O)c(CN4CCCCCC4)c23)cc1	2.11 µM (active)	–
CC1(CNc2ccccc2)COc2ccc(C(=O)NCc3ccc(F)cc3)cc2N1 (centres undefined)	–	-5.85% [at 43.1 µM] (inactive)
Fc1ccc(-c2ccc3ncc(Nc4ccnc(N5CCOCC5)c4)n3n2)cc1	1.72 µM (active)	–
Oc1cc(NCc2ccccc2)cc2cccnc12	2.99 µM (active)	–
Cc1ccc(Cl)cc1NC(=O)c1cc(S(=O)(=O)N2CCOCC2)cn1C	–	-14.4% (inactive)
CCCCNc1nc2sc3c(c2c(=O)n1-c1cccc(Cl)c1)CCN(C)C3	9.44 µM (active)	–
Cc1ccccc1NC(=O)c1cc(C(=O)c2cc(Cl)ccc2O)cn(-c2ccccc2C)c1=O	0.376 µM (active)	–
CCn1cnc2c(Nc3cc(F)cc(F)c3)nc(C#N)nc21	2.37 µM (active)	–
COc1ccc(C(O)(CCC(C)C)C(CN2CCOCC2)c2ccccc2)cc1 (centres undefined)	5.31 µM (active)	–

Structure (SMILES)	Potency	activity change, negative = inhibition
c1ccc(-[n+]2nc(Nc3cccc4ccccc34)sc2-c2c3ccccc3cc3ccccc23)cc1	5.96 µM (active)	–
CCN(CC)CCNC(=O)c1ccc(NC(=O)c2cc(-c3ccncc3)nc3ccccc23)cc1	–	-24.5% (inactive)
CCN1CCC(Nc2ccnc3cc(Cl)ccc23)CC1	0.188 µM (active)	–
COCC(=O)N[C@@H]1CN(C(=O)Cc2cccc(OC)c2)CC[C@@H]1c1nc(C)no1	–	19.7% (inactive)
COc1ccc(NC2=C(c3ccc(OC)cc3)C(=O)c3ccccc32)cc1	5.96 µM (active)	–
CC1CCN(c2nc3c(S(=O)(=O)c4ccccc4)nnn3c3ccc(Cl)cc23)CC1	2.66 µM (active)	–
O=C1CCN(C2CCCC2)CCCC(c2nc(-c3cccnc3)no2)CCN1 (centres undefined)	–	-12.4% (inactive)
Cc1cc(C)c(S(=O)(=O)n2ccc(-c3ccc(OCCN(C)c4ccccn4)cc3)n2)c(C)c1	7.5 µM (active)	–
O=C(NC1CCN(c2cnn(CC3CC3)c(=O)c2)CC1)c1ccc2c(c1)OCO2	–	1.48% (inactive)
Cc1nncn1C1CCN(S(=O)(=O)c2ccc(F)c(F)c2)CC1	–	9.9% (inactive)
CNCC(=O)N1C[C@@H](C(=O)O)[C@H](c2ccccc2)C1	–	41.5% (inactive)
Cc1ccccc1C(=O)N1CCC2(CC1)N(c1ccccc1)C(=O)CS2(=O)=O	–	0.857% (inactive)
Cc1oc2ccc(O)c(CN(C)Cc3ccccc3)c2c1C(=O)Nc1cccc(C(F)(F)F)c1	2.11 µM (active)	–
CCOc1ccc(S(=O)(=O)Nc2ccc3oc4c(c3c2)CC(C)CC4)cc1 (centres undefined)	–	27.2% (inactive)
COc1ccc(CN2CCCCCNC(=O)CC2c2ccccc2)cc1Cn1ccnc1 (centres undefined)	9.44 µM (active)	–
COc1ccc(C2=C(Nc3ccccc3)c3ccccc3C2=O)cc1	9.44 µM (active)	–
Cc1noc(C(C)N(C)C(=O)c2cc(COc3ccccc3F)[nH]n2)n1 (centres undefined)	–	47.1% (inactive)
Cc1sc(NC(=O)c2ccco2)c(C(c2cccnc2)N2CCC(C)CC2)c1C (centres undefined)	5.31 µM (active)	–
N#Cc1ccc(CN2C[C@@H]3C(=O)N(CCN4CCc5ccccc5C4)C(=O)[C@@H]3C2)cc1	–	-14.5% (inactive)
COc1ccc(C2Nc3ccccc3C(=O)N2Cc2ccccc2)cc1COc1ccc(Cl)cc1Cl (centres undefined)	8.41 µM (active)	–
COc1ccc(CNC[C@H]2COCc3nc4cc(C(F)(F)F)ccc4n32)cn1	–	14.2% [at 43.1 µM] (inactive)
O=C(NCc1ccc2c(c1)OCO2)c1cnc2c(c1)N([S+](=O)([O-])c1cccnc1)CCC2	–	1.02% (inactive)
O=C(Nc1ccc2oc(-c3cccc(F)c3)nc2c1)c1ccc2ccccc2c1	–	39.4% (inactive)

Structure (SMILES)	Potency	activity change, negative = inhibition
O=C(Nc1cccc(F)c1)N1CCC(Oc2ncccc2C(=O)N2CCCCC2)C1 (centres undefined)	–	-19.9% (inactive)
O=c1cc(N2CCOCC2)oc2c(N3CCN(c4ccccn4)CC3)nccc12	–	-7.02% [at 43.1 µM] (inactive)
CCN1CCN(Cc2c(O)ccc3c(=O)c(Oc4ccccc4C(C)C)c(C(F)(F)F)oc23)CC1	0.596 µM (active)	–
Cc1ccc(Oc2ccc(NC(=O)c3ccco3)cc2)cc1	10.6 µM (active)	–
CCOc1ccc(CCNC(=O)c2ccc3c(c2)N(Cc2ccccc2F)C(=O)c2ccccc2S3=O)cc1OCC (centres undefined)	10.6 µM (active)	–
CS(=O)(=O)N1CCC(OC2CCN(C(=O)Nc3cc(F)ccc3F)CC2)CC1	–	11.4% (inactive)
Cc1ccc(C2Cn3nnc(-c4noc(-c5n[nH]c6c5CCCC6)n4)c3CO2)cc1 (centres undefined)	13.3 µM (active)	–
O=C(c1ccco1)c1cn(CCOc2ccc(F)cc2)c2ccccc12	6.68 µM (active)	–
COc1ccc(CNC(=O)CCc2c(C)nn(-c3ccc(N4CCOCC4)nn3)c2C)cc1	–	24.5% (inactive)
CN1CCN(C(=O)c2ccc3c(c2)N(Cc2ccc(C(F)(F)F)cc2)C(=O)c2ccccc2S3)CC1	0.531 µM (active)	–
Cc1ccccc1Nc1nc(-c2cccnc2)cs1	9.44 µM (active)	–
Cn1cc(CC(=O)N2CCCc3ncc(C(=O)Nc4cccnc4)cc32)c2ccccc21	–	-27.4% [at 43.1 µM] (inactive)
NNC(=O)CN1C(=O)Nc2ccc(Br)cc2C1c1ccccc1 (centres undefined)	–	35.3% (inactive)
CC(NCc1ccccc1)c1ccccc1O (centres undefined)	5.31 µM (active)	–
Oc1c(CN2CCCC2)cc(COCc2ccccc2)c2cccnc12	6.68 µM (active)	–
CC(C)(C)c1cnc([C@@H]2COCCN2Cc2ccccc2O)[nH]1	13.7 µM (active)	–
COC(=O)COc1ccc(-c2nccc(-c3ccccn3)n2)cc1	–	40% (inactive)
CC(NC(=O)Cc1cccc(F)c1)C(=O)N1CCN(c2ccccn2)CC1 (centres undefined)	–	-6.29% (inactive)
Cc1cc(N)c2cc(NC(=O)/C=C/c3ccccc3Cl)ccc2n1	1.88 µM (active)	–
Cc1cc(NC(=O)CSc2nc3c(c(=O)n2Cc2ccccc2)SC(C)C3)no1 (centres undefined)	–	175% (inactive)

Source: PubChem BioAssay AID1347416 (National Center for Advancing Translational Sciences (NCATS), 2020)
